Data published in PubChem BioAssay AID1259343 (VanderVen Lab, College of Veterinary Medicine, Cornell …, 2017).
The campaign covered roughly 6,200 compounds. About 2,900 (47%) were called active. So high a share suggests a set chosen from earlier hits. Some of the results follow. Unmarked numbers belong to inactive results. Cut-off read from the data, not from the text of the source: active = inhibition above about 50%; inactive = the rest.

Test: Mycobacterium tuberculosis growth inhibition, primary screen (AID 1259343)
Settings: inhibition: at 10 µM, active compounds read high; outcome: 10 uM

Compound	inhibition
CC(C)(C)c1ccccc1NS(=O)(=O)c1ccc(Cl)s1	23.7%
Cc1csc(Sc2ccc(NC(=O)C3CCC3)c(C)c2)n1	33.2%
CC(=O)c1cccc(CN2CCC(C(=O)Nc3cccc(-c4cccc(F)c4)c3)CC2)c1	69% (active)
Cc1ccc(NC(=O)CN2CSCC2=O)cc1OCC(F)F	81.5% (active)
Nc1cc(S(=O)(=O)N2CCCCC2)ccc1Oc1ccc(Cl)cc1	16.6%
O=C(NCc1ccoc1)N1CCN(Cc2ccc(Cl)s2)CC1	2.21%
CC(C)C(=O)Nc1ccc(Sc2nncs2)cc1	89.1% (active)
O=S(CSc1nc(Br)ns1)c1nc(Br)ns1 (stereo not drawn)	102% (active)
O=c1[nH]cnc2c1nnn2-c1ccc(OC(F)(F)F)cc1	49.2%
CCCCCCCCc1nnc(N)s1	89.3% (active)
N#Cc1ccc(OCC(O)Cn2nnc(-c3ccc(Cl)cc3)n2)cc1 (stereo not drawn)	49.3%
CC(C)c1cc(C(=O)N2CCOC(CCc3ccccc3)C2)no1 (stereo not drawn)	56.6% (active)
O=C(NCC(=O)N1CCN(Cc2ccc(OC(F)(F)F)cc2)CC1)c1ccco1	94.3% (active)
Cc1[nH]c2ccccc2c1N=Nc1ccc(F)cc1	11.2%
CC(C)c1ccccc1OCCOc1cccc2cccnc12	61.7% (active)
Cc1sc(NN=Cc2cccc(O)c2)nc1-c1ccccc1	94.2% (active)
Nc1nc(-c2cccs2)cs1	76% (active)
CN(CCCC(=O)Nc1ccc2[nH]c(=S)oc2c1)C(=O)OC(C)(C)C	73.7% (active)
CN=c1scc(-c2cc(Cl)ccc2Cl)n1N=Cc1ccc(O)cc1O	65.9% (active)
O=C(NCCCOCc1ccccc1)c1cc(Cl)c[nH]1	77.7% (active)
CC(=NNc1nc(C)cs1)c1ccc(Cl)cc1	0.03%
CC(C)CSc1nnc(SCC(=O)Nc2ccc(C#N)cc2)s1	-25.3%
CC(OC1CC(=O)CC2C(=O)c3ccccc3C(=O)C12)c1ccccc1 (stereo not drawn)	94.3% (active)

Compound	inhibition
CCCc1cc(NCC2CCCO2)n2nc(C)c(-c3ccccc3)c2n1 (stereo not drawn)	39.6%
Nc1ncc(Cc2ccc(Br)cc2)s1	46.1%
CN1CCC(CNc2ccc3ncc(-c4cccc(OC(F)(F)F)c4)n3n2)CC1	44.6%
CC(Oc1ccc(-n2cnc(-c3ccccc3)c2)cc1)C(N)=O (stereo not drawn)	43.6%
Fc1cccc(Oc2ccc3c(C4CC4)noc3n2)c1	69.2% (active)
c1nc(N2CCCCC2)c2c3c(sc2n1)CCCC3	30%
CCCCN(CC)C(=O)c1cc2c(=O)n3cccc(C)c3nc2s1	35.8%
COc1ccc(N2C(=O)C3N=NN(Cc4cccc(C)c4)C3C2=O)cc1Cl (stereo not drawn)	79.6% (active)
CCc1nc2sc3c(NCCN(C)C)ncnc3c2c2c1CCCC2	47.1%
Cc1ccc(CC2CC(=O)N(C3CCCCC3)C2=O)cc1 (stereo not drawn)	36.3%
O=c1nc(SCc2cccc(C(F)(F)F)c2)nc2ccccn12	-26.8%
FC(F)(F)c1ccccc1Oc1ccc2c(C3CC3)noc2n1	92.9% (active)
Cc1nc(COc2ccc3c(-c4ccccc4F)noc3n2)cs1	62.8% (active)
Cc1ccc(-c2nnc(SCC(=O)NC(C)C(C)C)o2)cc1 (stereo not drawn)	87.3% (active)
CCn1c2ccccc2c2nc3ccccc3nc21	-25.2%
C=CCNC(=O)Cn1c(-n2nc(C)cc2C)nc2c(c1=O)CCCC2	98% (active)
COC(=O)c1sc(NC(=O)CCCl)c(C(=O)OC)c1C	101% (active)
CCCOC(=NCCCN(C)C)NC(=O)c1ccc(Cl)c(Cl)c1	43.6%
Oc1ccc(Br)cc1C=NNc1ccc(F)cc1F	58.9% (active)
Cc1cccc(C)c1-c1ccc(-c2nn[nH]n2)cc1	70.6% (active)
N#Cc1cc2c(nc1SCC(=O)OCc1ccccc1)CCC2	41.5%
c1ccc(-c2cnc(CSc3nnnn3C3CC3)o2)cc1	18.6%
O=C(CNC(=O)c1cccc(F)c1)N=Nc1c(O)n(CCc2ccccc2)c2ccccc12	-16.1%

Compound	inhibition
Cc1nc(SC(C)C(=O)NC(N)=O)c2c(C)c(C)sc2n1 (stereo not drawn)	-7.75%
Cc1cccc(C)c1OC1CCN(c2cncc(C(N)=O)n2)CC1	95.8% (active)
FC(F)(F)c1nc2n(n1)C(c1ccc(Cl)cc1)C1=C(N2)c2ccccc2SC1 (stereo not drawn)	36.9%
Fc1c(F)c(F)c(N2CCNCC2)c(F)c1F	-14.9%
CN(Cc1nc2c(s1)CCCC2)C(=O)Cc1ccccc1O	82.4% (active)
NC(=NS(=O)(=O)c1ccc(Cl)cc1)c1ccc(Cl)cc1	15.6%
CN1CCN(C2Cc3ccccc3Sc3ccc(Cl)cc32)CC1 (stereo not drawn)	39.5%
Cc1ccccc1OCC(=O)N1CCOC(COCc2ccccc2F)C1 (stereo not drawn)	72.4% (active)
O=C(NCC1CCCCO1)c1ccc2oc(CCCc3ccccc3)nc2c1 (stereo not drawn)	47%
COc1ccc(NC(=O)c2ccsc2)cc1OC(F)F	54.8% (active)
Cc1ccccc1Cc1nnc(CN(CC(C)O)c2ccccc2)o1 (stereo not drawn)	80.1% (active)
c1cc(-c2nc3cc(Oc4ccc5oc(-c6ccncc6)nc5c4)ccc3o2)ccn1	32.7%
NC(Cc1ccc(Cl)cc1)c1csc(Nc2ccc(-c3ccccc3)nn2)n1 (stereo not drawn)	91.2% (active)
Brc1ccc(-c2ccc(CN3CCNCC3)s2)cc1	73.8% (active)
CCOc1ccc(Nc2nc(-c3c(C)nc4ccccn34)cs2)cc1	61.2% (active)
COc1ccc(CN2CCN(c3ccc(Oc4ccccc4)cc3)C(=O)C2C)cc1 (stereo not drawn)	28.7%
CC(NC(=O)c1cccs1)c1ccc(C(F)(F)F)cc1 (stereo not drawn)	69.9% (active)
c1nc(NC2CCCCCC2)c2c3c(sc2n1)CCC3	68% (active)
O=C(O)c1ccccc1-c1c2cc(Br)c(=O)cc-2oc2[c]([Hg])c(O)c(Br)cc12	66.5% (active)
O=C(Nc1ccc(-n2cccn2)cc1)C1CCN(CC2CCOC2)CC1 (stereo not drawn)	87.4% (active)
O=C1OCC(CO)(CO)N=C1NNc1cc(Cl)ccc1Cl	91.9% (active)
O=C(CSc1nnc(CCn2ccc(=O)[nH]c2=O)o1)N1CCc2ccccc2C1	4.33%
